From PubChem BioAssay
The list is not random: actives were taken first. Their share in the collection is about 1.6%.
KCNQ2 enhance – enhances the rat KCNQ2 potassium channel. O88943. CHO-K1 KCNQ2, FluxOR thallium flux fluorescence; hits give high values. B-score at 10 µM. hit rate 0.54% among 310,000. AID 2239;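 active means fluorescence ratio B-score at least 3 SD of library B-scores, with initial fluorescence B-score within 3 of them, cut at about 5.3 in these data; same plate scores as AID 2156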;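 further: B-score of peak minus minimum over baseline fluorescence ratio after K+ and Tl+ stimulus; positive B-score means potentiation of KCNQ2 with more thallium influx and brighter signal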
Target sequence (O88943 whole entry, looked up): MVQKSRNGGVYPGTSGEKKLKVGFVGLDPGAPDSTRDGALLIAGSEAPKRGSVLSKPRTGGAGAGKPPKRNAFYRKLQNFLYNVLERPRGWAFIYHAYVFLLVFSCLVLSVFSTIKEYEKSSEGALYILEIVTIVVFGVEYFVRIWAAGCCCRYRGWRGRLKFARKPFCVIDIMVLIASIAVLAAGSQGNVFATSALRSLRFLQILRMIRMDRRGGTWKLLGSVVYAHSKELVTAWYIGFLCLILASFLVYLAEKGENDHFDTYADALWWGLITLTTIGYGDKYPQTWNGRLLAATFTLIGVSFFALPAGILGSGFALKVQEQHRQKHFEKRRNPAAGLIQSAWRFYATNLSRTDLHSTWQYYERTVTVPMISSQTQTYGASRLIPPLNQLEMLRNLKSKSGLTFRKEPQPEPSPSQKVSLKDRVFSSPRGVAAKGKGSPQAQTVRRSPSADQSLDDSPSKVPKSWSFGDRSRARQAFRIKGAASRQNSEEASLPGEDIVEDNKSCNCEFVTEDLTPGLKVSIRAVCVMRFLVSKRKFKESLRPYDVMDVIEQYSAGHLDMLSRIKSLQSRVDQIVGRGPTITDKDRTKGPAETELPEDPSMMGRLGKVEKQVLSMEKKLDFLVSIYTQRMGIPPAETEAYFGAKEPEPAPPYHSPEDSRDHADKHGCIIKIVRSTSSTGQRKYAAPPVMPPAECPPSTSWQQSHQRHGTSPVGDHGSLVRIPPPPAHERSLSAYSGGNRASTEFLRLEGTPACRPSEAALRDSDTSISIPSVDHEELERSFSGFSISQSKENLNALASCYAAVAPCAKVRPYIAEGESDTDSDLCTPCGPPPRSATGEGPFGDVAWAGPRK
KCNQ2 inh – KCNQ2 (rat) channel inhibition; CHO-K1 KCNQ2, FluxOR thallium flux, 20 min; hits give low values; O88943; B-score at 10 µM; hit rate 1.1% among 310,000;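 active means fluorescence ratio B-score at most minus 3 library SDs, with starting brightness B-score within 2 library SDs, cut at about -5.5 in these data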
The depositor's hits bear a star; i = inactive; . = not tested or not shown.

SMILES	KCNQ2 enhance	KCNQ2 inh
Cn1c(SCC(=O)N2CCOCC2)nc2c(c1=O)SCC2	1.3	i
Cc1cc(C)n(CCOC(=O)c2sc3ccccc3c2Cl)n1	-10	-10*
COc1ccccc1N1CCN(/N=C/c2ccc(Cl)c([N+](=O)[O-])c2)CC1	-6.1	-6.1*
COc1ccc(CNC(=O)c2nc(S(=O)(=O)Cc3ccccc3)ncc2Cl)cc1	.	i
Cc1nc(C(=O)Nc2cccc(Cl)c2)nn1-c1cc(OC(C)C)c(Cl)cc1Cl	.	i
COc1cccc(-c2nc(CS(=O)CC(=O)NC3CCCCC3)c(C)o2)c1 (stereo not given)	0.06	i
Cc1cccc(C(=O)c2cnc3ccccc3c2-c2ccccc2)c1	-6.4	-6.4*
COc1ccc(/C(N)=N/OC(=O)CCc2ccccc2)cc1OC	.	i
CCOC(=O)C(C(=O)OCC)N(C#N)c1nc(N(C)C)nc(N(C)C)n1	.	i
C[C@@H]1CC2OC(=O)[C@@]3(C)C(=O)CC[C@@](C)(C23)[C@@]1(O)CCc1ccoc1 (stereo not given in full)	0.09	i
CCCCN(S(=O)(=O)c1ccccc1)S(=O)(=O)c1ccccc1	-6	-6*
Cc1cccc(C(=O)NCC(=O)N2CCOCC2)c1	.	i
CCOc1ccc(NC(=O)C(=O)NCCN2CCN(C(=O)c3ccc(C)cc3)CC2)cc1	0.66	i
O=C(NNC(=O)c1ccc2c(c1)OCO2)NC1CCCCC1	.	i
Cc1ccc(S(=O)(=O)N2CCN(CC(=O)NC3CCCc4ccccc43)CC2)cc1C (stereo not given)	-7	-7*
O=C(CCC(=O)c1cccs1)NCc1cccc(Cl)c1	-6.3	-6.3*
COc1ccc(-n2nc(C(=O)NCC(=O)N3CCN(c4ccccn4)CC3)c3ccccc3c2=O)cc1OC	.	i
O=C(CN1C(=O)c2ccccc2C1=O)Nc1ccc(Cl)cn1	0.84	i
Cc1ccc2c(Cl)cc(Cl)c(OCC(=O)NC(C)(C)C)c2n1	-7	-7*
CCCCOc1ccc(C(=O)Nc2cccc(-n3cnnn3)c2)cc1OC	2.7	i
CC1=NN(C(=O)c2c(Br)c(C)nn2C)C(O)(C(F)(F)F)C1 (stereo not given)	11*	i
Cc1ccc(O)c(C(=O)CC(=O)c2cccc(F)c2)c1	1.6	i
COc1cccc(-c2nc(NCC3CCCO3)c3ccccc3n2)c1O (stereo not given)	.	i
Cc1cc(OCc2cc(C(=O)N(C)Cc3ccccn3)no2)cc(C)c1Cl	.	i
Cc1cccc(NCc2ccccc2OCc2ccccc2F)c1	-5.5	-5.5*
SMILES	KCNQ2 enhance	KCNQ2 inh
OCCC1CN(CC2CCCCC2)CCN1C1CCCC1 (stereo not given)	0.37	i
CC1CCc2c(sc(NC(=O)c3cccs3)c2C(=O)O)C1 (stereo not given)	2	i
CCOc1ccccc1C(=O)Nn1c(C2CCC2)nc2ccccc2c1=O	-6.8	-6.8*
COc1ccc2ccccc2c1C1CC(=O)N2CN(C)CSC2=C1C#N (stereo not given)	-6.9	-6.9*
CC1=NN(C(=O)c2nn(C)cc2Br)C(O)(C(F)(F)F)C1 (stereo not given)	.	i
COc1ccccc1-c1ccc(SCc2ccc([N+](=O)[O-])cc2)nn1	.	i
O=[N+]([O-])c1cc2cccnc2c2ncccc12	.	i
CCN1C(=O)c2ccc(C(=O)Nc3c(C)cc(C)cc3C)cc2C1=O	0.28	i
CCCn1c(CN2CCN(C(C)=O)CC2)nc2cc(S(=O)(=O)N(C)C)ccc21	.	i
O=C(NC(Nc1nc2ccc([N+](=O)[O-])cc2s1)(C(F)(F)F)C(F)(F)F)c1cccnc1	1.3	i
O=C(CP(=O)(c1ccccc1)c1ccccc1)N/N=C/c1cc(Br)cc(Br)c1O	0.74	i
CCCCCCOC(=O)C(C#N)c1nc2ccccc2nc1N1CCN(C)CC1 (stereo not given)	-5.7	-5.7*
Cc1cccc(Nc2nc(N)nc(CN3CCN(C)CC3)n2)c1	0.06	i
CCn1c(C(=O)OC)cc2c1ccn2-c1ccc(F)cc1	.	i
COc1ccc(N2C3=C(CC4=C2CC(C)(C)CC4=O)C(=O)CC(C)(C)C3)cc1	-10	-10*
Cc1ccc(S[C@@H](CCN2CC[C@H](C(C)(C)C)CCC2=O)c2ccccc2)cc1	-5.8	-5.8*
CCC1=NN(C(=O)COc2ccccc2C)C(O)(c2ccncc2)C1 (stereo not given)	.	i
CCc1ccccc1NC(=O)CNC(=O)c1ccc(-n2cncn2)c([N+](=O)[O-])c1	0.37	i
O=C(CSc1nc(N2CCCCC2)nc(N2CCCCC2)n1)N1CCN(c2ccccc2)CC1	19*	i
O=C(NC1CCCCC1)C1CC=CCC1C(=O)OCC(Cl)=C(Cl)Cl (stereo not given)	-5.5	-5.5*
O=C(CCC(=O)N1CCN(S(=O)(=O)c2ccc(Cl)cc2)CC1)NC1CCCc2ccccc21 (stereo not given)	-7.1	-7.1*
